{"source": "PubChem BioAssay AID2284419", "about": "(EPA ToxCast)", "note": "Results filed as inconclusive are left out. Active and inactive are the calls of the source. How the source made its calls: active means hit-call score of the fitted dose curve at least 0.9, where 1 is the maximum; inconclusive means response in the unintended direction; inactive means score below 0.9.", "data": [{"system": "SRY-box transcription factor 2 (SOX2) Protein Expression, Deisenroth Lab, SOX2 (gene 6657)", "assay": "CCTE_Deisenroth_DEVTOX-GLR_Meso_SOX2: CCTE's DevTox GLR-Meso Assay Evaluation of SRY-box transcription factor 2 (SOX2) Protein Expression, Deisenroth Lab", "protocol": "CCTE_Deisenroth_DEVTOX-GLR_Meso assay is a cell-based, multiplex-readout assay that uses RUES2-GLR, a human pluripotent cell line, with measurements taken at 48 hours after chemical dosing in a 384-well microplateCCTE_Deisenroth_DEVTOX-GLR_Meso_SOX2 is 1 of 4 assay components calculated from the CCTE_Deisenroth_DEVTOX-GLR_Meso assay and it measures an the percentage of cells in an ectoderm state. Using a type of inducible fluorescent protein reporter, gain-of-signal activity can be used to understand changes in gene expression with fluorescent microscopy. The percentage of SOX2+ cells are determined by calculating the number of SOX2+ cells divided by the cell count. To generalize the intended target to other relatable targets, this assay component is annotated to the transcription factor intended target family, where the subfamily is SRY-related HMG-box.Data from the assay component CCTE_Deisenroth_DEVTOX-GLR_Meso_SOX2 was analyzed as 1 assay endpoint. The endpoint is the percent SOX2+ cell population minus the 0.2% DMSO control in the CCTE_Deisenroth_DEVTOX-GLR_Meso assay. Furthermore, this assay endpoint can be referred to as a secondary readout, because this assay has produced multiple assay endpoints where this one serves as a measure of ectoderm differentiation.\nAll assay protocols are aligned to the DevTox GLR-Endo assay workflow. Cells are seeded into 384-well microplates for 24 hours prior to initiating differentiation in defined media for a total duration of 48 hours. A total of two chemical exposures are administered in 24-hour intervals during the 48-hour differentiation period. At the assay termination point, cells are fixed and stained with a fluorescent dye demarcating the nucleus. High-content imaging is used to acquire brightfield and fluorescent channel images across 5 fields per well. Cell identification and mean biomarker fluorescence intensities are calculated with image analysis software to determine the total cell counts for viability assessment and the biomarker expression frequency for each lineage-dependent assay. A typical experimental design tests a 10-point concentration series (1 nM - 200 uM) for 28 compounds in single technical replicate. Assay plate controls include non-differentiated pluripotent cells (baseline control), lineage-specific differentiated cells (differentiation control), and DMSO solvent exposed differentiated cells (solvent control). Experiments typically comprise a minimum of four experimental replicates (n=4).", "values": [{"smiles": "CC1=C(/C=C/C(C)=C/C=C/C(C)=C/C(=O)O)C(C)(C)CCC1", "AC50": "7.53 µM (active)"}, {"smiles": "CS(=O)(=O)OCCCCOS(C)(=O)=O", "AC50": "124 µM (active)"}, {"smiles": "CC/C(=C(/CC)c1ccc(O)cc1)c1ccc(O)cc1", "AC50": "3.63 µM (active)"}, {"smiles": "O=C1NC(=O)C(c2ccccc2)(c2ccccc2)N1", "AC50": "180 µM (active)"}, {"smiles": "O=C1NS(=O)(=O)c2ccccc21", "outcome": "inactive"}, {"smiles": "Nc1cccc2c1C(=O)N(C1CCC(=O)NC1=O)C2=O", "note": "(stereo not given)", "outcome": "inactive"}, {"smiles": "CC(C)(c1ccc(O)cc1)c1ccc(O)cc1", "AC50": "56.6 µM (active)"}, {"smiles": "CCN(CC)CCNC(=O)c1c(C)[nH]c(/C=C2\\C(=O)Nc3ccc(F)cc32)c1C", "AC50": "0.194 µM (active)"}, {"smiles": "CC1=C(/C=C/C(C)=C/C=C/C(C)=C\\C(=O)O)C(C)(C)CCC1", "AC50": "18.8 µM (active)"}, {"smiles": "Nc1nc2ncc(CNc3ccc(C(=O)N[C@@H](CCC(=O)O)C(=O)O)cc3)nc2c(=O)[nH]1", "outcome": "inactive"}, {"smiles": "CN(Cc1cnc2nc(N)nc(N)c2n1)c1ccc(C(=O)N[C@@H](CCC(=O)O)C(=O)O)cc1", "AC50": "0.0688 µM (active)"}, {"smiles": "O=c1[nH]cc(F)c(=O)[nH]1", "AC50": "19.9 µM (active)"}, {"smiles": "CC1(C)S[C@@H]2[C@H](NC(=O)Cc3ccccc3)C(=O)N2[C@H]1C(=O)O", "outcome": "inactive"}, {"smiles": "CC(=O)Nc1ccc(O)cc1", "outcome": "inactive"}, {"smiles": "O=C1CCC(N2C(=O)c3ccccc3C2=O)C(=O)N1", "note": "(stereo not given)", "outcome": "inactive"}]}]}
